Assay results taken from the supplement of paper PMC3334620.
In all, about 33,000 sequences were measured (“E-score (-0.5 to 0.5)”: median about -0.016, highest 2% from about 0.32 on). Shown is part of a subset that was picked to be rich in the highest values.

molecular target: T1, Stp1 (UniProt B3LFK1); experiment: PBM E-score (8-mer binding enrichment) (E-score (-0.5 to 0.5)); higher = stronger / more preferred TF binding; settings: protein concentration: 200 nM; construct: GST-full length
T1 sequence: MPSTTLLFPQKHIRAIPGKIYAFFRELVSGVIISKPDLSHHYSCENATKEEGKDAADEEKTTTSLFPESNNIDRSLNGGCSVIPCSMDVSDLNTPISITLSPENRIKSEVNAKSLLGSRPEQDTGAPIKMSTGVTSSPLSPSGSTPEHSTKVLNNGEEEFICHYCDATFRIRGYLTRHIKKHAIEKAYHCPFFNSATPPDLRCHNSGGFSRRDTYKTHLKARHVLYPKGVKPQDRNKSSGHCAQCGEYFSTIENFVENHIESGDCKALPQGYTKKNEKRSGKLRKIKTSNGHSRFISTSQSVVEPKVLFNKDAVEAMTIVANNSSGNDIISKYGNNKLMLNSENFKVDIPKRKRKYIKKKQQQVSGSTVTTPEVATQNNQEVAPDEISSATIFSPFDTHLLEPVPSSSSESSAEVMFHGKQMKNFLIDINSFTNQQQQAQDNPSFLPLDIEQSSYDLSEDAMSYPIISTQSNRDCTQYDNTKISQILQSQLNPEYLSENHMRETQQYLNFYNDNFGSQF
Method in brief: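 Universal all-10-mer Agilent arrays, fresh or stripped once, were converted to double-stranded form by primer extension. GST-tagged yeast transcription factors from PURExpress in vitro transcription/translation, full-length or DNA-binding domain only, were applied at about 100-200 nM and detected with fluorescent anti-GST. After masliner normalisation, the Universal PBM Analysis Suite scored each ungapped eight-base word together with its reverse complement by E-score.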

| Sequence | PBM E-score |
| --- | --- |
| AAAAGAAG | 0.19 |
| AGAGGGCG | 0.307 |
| AACCCACT | 0.00826 |
| CCATACGG | 0.395 |
| TCTACCAA | -0.0725 |
| GGGCCGCA | 0.285 |
| CCCCGTGA | -0.14 |
| CGCCTTGA | 0.0844 |
| AGCCTCGA | -0.172 |
| ACTGGCAT | -0.0932 |
| CACGGCGA | 0.474 |
| CCGCCGTC | 0.255 |
| CCCGTGAG | -0.0263 |
| ACCGGCGG | 0.0942 |
| AACGCGGA | 0.0987 |
| ACATGCCC | -0.168 |
| TATCAATA | 0.0831 |
| GGCCCGTA | -0.0728 |
| CAAGGCAG | 0.0951 |
| AGAAAGCA | 0.158 |
| AGAGGCAC | 0.366 |
| ACGTAGAT | -0.0617 |
| TCCGTGCA | 0.258 |
| GCTCGAAC | -0.0559 |
| GTGCCTCA | 0.365 |

| Sequence | PBM E-score |
| --- | --- |
| CGCCGGCG | 0.312 |
| GCGTTGAA | 0.138 |
| GAGTAGAC | 0.0184 |
| GCGCCGCC | 0.454 |
| ATGCGGTC | 0.0837 |
| AAACGGCA | 0.467 |
| AGCTGCTC | -0.127 |
| AGCCGTTA | 0.159 |
| CAACCATG | -0.0314 |
| GACCAGCC | -0.259 |
| TCCAAGCA | 0.0574 |
| TCCGCAGA | -0.0849 |
| CGAGCCCA | -0.215 |
| CGCCGTTC | 0.464 |
| CTTCATCA | -0.0498 |
| GATACGGC | 0.463 |
| GGGCACGA | 0.133 |
| GCCGGCGA | -0.00476 |
| CCTACGGC | 0.39 |
| ATGCAGGA | -0.258 |
| TACGTAAA | 0.189 |
| AAGGCAGT | 0.103 |
| ACGGAATA | 0.0278 |
| GTAGATGA | 0.0463 |
| CCAGGCGG | -0.0554 |

| Sequence | PBM E-score |
| --- | --- |
| CCCCTGCC | -0.198 |
| AGGGGCGC | 0.232 |
| CAACACGA | 0.0474 |
| CCGGCATA | -0.183 |
| AGGGCTAT | -0.325 |
| CACGGCAA | 0.469 |
| GATTAGGC | 0.02 |
| ATTACGGA | 0.0935 |
| GGCGCAAA | 0.406 |
| CAATGCCC | 0.136 |
| ACCGTGCA | -0.0437 |
| CCGAACGC | 0.226 |
| CGTCAGAG | -0.0954 |
| CTGTGCCC | 0.242 |
| CCCGCCGA | -0.0885 |
| GACGGCAC | 0.453 |
| CTTTTCGA | 0.174 |
| TATAGAGA | 0.0248 |
| CAGCACGC | 0.145 |
| AGAACCTA | -0.109 |
| AGGCCGTA | 0.298 |
| GCCTCACC | 0.327 |
| GAATAGTC | -0.205 |
| AATGCACC | -0.0414 |
| CGTGCCAC | 0.232 |

| Sequence | PBM E-score |
| --- | --- |
| CGGCGGCC | 0.214 |
| CAGCGTTC | 0.0494 |
| GAAACGGC | 0.462 |
| AAAAAGTG | 0.204 |
| CTGGGAAC | 0.0375 |
| CGAGCGGC | 0.416 |
| CTCCGCCC | -0.192 |
| AAGGCGCC | 0.424 |
| CGAGGCAA | 0.359 |
| AGGCGACA | 0.197 |
| CAATTAGG | 0.104 |
| ACCGGCGC | 0.3 |
| GGCGCTGA | 0.327 |
| CTGAGGCA | 0.192 |
| ACGAGGCC | 0.016 |
| CCCCGTAG | -0.0863 |
| ACACGCCA | 0.0386 |
| ACAGATAA | -0.0189 |
| ATAGGGAC | -0.211 |
| ACGACGCA | 0.0151 |
| TCGGCCCA | -0.116 |
| CCGCACAA | 0.285 |
| GTGCCTGA | -0.105 |
| ATACCGTA | 0.133 |
| CTCGGCAA | 0.1 |
